Sampled rows, rich in hits. Any-hit rate of the full collection: about 4%.
697 NFkB inh – lowers PMA/ionomycin-induced NF-kB signal in 697 B cells | 330,000 tested, 0.33% active | inhibition, % at 4 µM | 697 B-cell NF-kB luciferase reporter, 16 h | AID 435022; in the data active = inhibition above about 35%
Beta apoptosis – blocks beta cell apoptosis | 300,000 tested, 0.8% active | AID 435005 | INS-1E cytokine-induced death, ATP luminescence, 48 h; percent of positive-control rescue, neutral wells zero | protection from apoptosis, % (no concentration beside the values);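 active = Every replicate reaches about 75%, or at least half do and their mean reaches it too, limit read from the data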;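 note: higher means more ATP so stronger rescue from cytokine killing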
Mdm2-MdmX inh – inhibitors of human Mdm2/MdmX interaction; 330,000 tested, 3% active; O15151+Q00987; inhibition, % at 8 µM; SaOS-2 split-luciferase Mdm2/MdmX complementation, luminescence;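 active = inhibition of at least 50% at 8 µM in the primary screen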
Target sequence (O15151 whole entry, looked up): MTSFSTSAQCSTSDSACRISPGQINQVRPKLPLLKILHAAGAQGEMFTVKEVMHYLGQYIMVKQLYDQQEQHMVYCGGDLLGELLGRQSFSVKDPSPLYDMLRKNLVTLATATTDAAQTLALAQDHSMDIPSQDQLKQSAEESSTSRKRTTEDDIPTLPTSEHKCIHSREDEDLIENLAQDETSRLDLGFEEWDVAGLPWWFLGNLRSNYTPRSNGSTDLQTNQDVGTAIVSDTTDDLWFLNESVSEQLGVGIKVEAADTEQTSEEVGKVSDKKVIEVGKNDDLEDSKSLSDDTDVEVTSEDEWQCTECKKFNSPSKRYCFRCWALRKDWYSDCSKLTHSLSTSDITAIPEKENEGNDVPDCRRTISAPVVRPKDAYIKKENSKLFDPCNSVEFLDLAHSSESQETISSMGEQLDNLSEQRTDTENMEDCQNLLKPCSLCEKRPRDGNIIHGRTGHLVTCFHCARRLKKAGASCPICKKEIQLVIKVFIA
Target sequence (Q00987 whole entry, looked up): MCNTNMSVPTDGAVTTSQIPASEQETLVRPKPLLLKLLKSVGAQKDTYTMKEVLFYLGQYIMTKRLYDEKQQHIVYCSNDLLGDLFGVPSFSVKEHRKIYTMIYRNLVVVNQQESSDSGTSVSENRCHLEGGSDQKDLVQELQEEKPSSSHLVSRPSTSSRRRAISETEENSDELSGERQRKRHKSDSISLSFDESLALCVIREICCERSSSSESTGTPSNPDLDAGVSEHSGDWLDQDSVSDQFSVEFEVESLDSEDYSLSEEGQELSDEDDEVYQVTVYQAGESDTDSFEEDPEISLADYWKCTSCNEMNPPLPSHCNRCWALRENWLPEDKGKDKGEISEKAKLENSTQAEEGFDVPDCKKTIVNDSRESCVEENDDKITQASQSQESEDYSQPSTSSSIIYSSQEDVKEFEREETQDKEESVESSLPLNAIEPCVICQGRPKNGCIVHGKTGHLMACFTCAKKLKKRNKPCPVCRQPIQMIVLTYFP
Gli-Sufu block – blocks Gli-Sufu signaling in a luciferase reporter; inhibition, % at 5 µM; Sufu-KO-LIGHT fibroblasts, Gli luciferase reporter luminescence; 340,000 tested, 0.74% active;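 active = inhibition above about 55%, limit read from the data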
Jurkat NFkB inh – inhibitors of the PMA/ionomycin-induced NF-kB reporter in Jurkat cells; inhibition, % at 4 µM; AID 435003; 330,000 tested, 0.53% active; PMA/ionomycin-induced NF-kB luciferase reporter, luminescence; in the data active = inhibition above about 50%
697 NFkB conf – lowers PMA/ionomycin-induced NF-kB signal in 697 B cells | shares compounds with 697 NFkB inh | 697 B-cell NF-kB luciferase, 16 h | inhibition, % at 4 µM | 2,000 tested, 35% active | AID 449746; in the data active = inhibition mostly above about 28%, no sharp cut-off; inactive = mostly below about 22%
Mdm2 MdmX conf – human Mdm2/MdmX binding inhibition, confirmed; shares compounds with Mdm2-MdmX inh; luminescent assay; inhibition, % at 8 µM; 10,000 tested, 55% active; in the data active = inhibition above about 40%
FLuc counter – inhibits full-length luciferase, flagging false Mdm2/MdmX hits; shares compounds with Mdm2-MdmX inh; SaOS-2 full-length luciferase counterscreen, luminescence; inhibition, % at 8 µM; 6,200 tested, 77% active; AID 504607;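 active = mean inhibition at 8 µM reaching about 37%, which flags the compound as non-specific, limit read from the data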;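 note: p53-null SaOS-2 cells with luciferase driven by a doxycycline-inducible promoter; compound on cells about two nights before reading with doxycycline added after day one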
A number is an active result; 0 = inactive; - = not tested or not shown.

SMILES | 697 NFkB inh | Beta apoptosis | Mdm2-MdmX inh | Gli-Sufu block | Jurkat NFkB inh | 697 NFkB conf | Mdm2 MdmX conf | FLuc counter
CC(C)C[C@H](NC(=O)c1nc[nH]c1C(=O)N1CCN(C(=O)OC(C)(C)C)CC1)C(=O)OC(C)(C)C | 0 | 0 | 90.9 | 0 | 0 | 0 | 80.6 | 52.6
CCCCNC(=O)c1c(N)n(/N=C/c2ccccn2)c2nc3ccccc3nc12 | 47 | 0 | 60 | - | 0 | 44 | 0 | 72
CCOC(=O)c1c(NC(=O)C[n+]2ccccc2)sc2c1CCCC2 | 0 | 0 | 0 | 0 | 0 | - | - | -
CC(=O)Nc1ccc(S(=O)(=O)Oc2ccc3c(c2)C(C)=CC(C)(C)N3)cc1 | 0 | 0 | 98.1 | - | 0 | 0 | 78.9 | 0
COc1ccc(-c2cc(-c3ccccc3)c(C#N)c(S(C)=O)n2)cc1 (configuration not stated) | 37.1 | 0 | 81.0 | 0 | 0 | 0 | 0 | -
O=c1[nH]c2ccc(Cl)cc2c(O)c1-c1ccccc1 | 0 | 0 | 0 | 0 | 0 | - | - | -
CC(=O)c1ccc(NC(=O)C(C)NCc2ccccc2Cl)cc1 (configuration not stated) | 0 | 0 | 0 | 0 | 0 | - | - | -
Cc1cn(-c2cc(C(=O)Nc3ccc(C)c(NC(=O)C(=O)c4c[nH]c5ccccc45)c3)cc(C(F)(F)F)c2)cn1 | 37 | 0 | 0 | 0 | 0 | 0 | - | -
Cc1ccc(CNc2nc3ccccc3s2)s1 | 0 | 0 | 0 | 0 | 0 | 0 | - | -
CCC12C(=O)C(CC)(C(c3ccccc3)=C1c1ccccc1)[C@@H]1C(=O)N(c3ccc(C)cc3)C(=O)C12 (some centres not stated) | 0 | 0 | 0 | 0 | 0 | - | - | -
Cc1ccc(Nc2nc(N)nc(CSc3ncccn3)n2)cc1 | 0 | 0 | 0 | 0 | 0 | - | - | -
O=C(NCCc1ccc(C(F)(F)F)cc1)C1CC(=O)N(Cc2ccccc2)C1 (configuration not stated) | 0 | 0 | 0 | 0 | 0 | - | - | -
Cc1ccc(S(=O)(=O)NCc2cccnc2)cc1 | 0 | 0 | 0 | 0 | 0 | - | - | -
Cn1ncc2c(Nc3ccc(-c4ccccc4)cc3)ncnc21 | 0 | 0 | 75.8 | 0 | 0 | 0 | 48.0 | 73.0
N/C(CSc1ncccc1C(F)(F)F)=N\O | 0 | - | 0 | 0 | 0 | - | - | -
NC(=O)c1nsc(C(=O)N(c2ccccc2F)C(C(=O)NCc2ccccc2)c2ccc(O)cc2)c1N (configuration not stated) | 35 | 0 | 52 | 0 | 0 | 0 | 66 | 77
COc1ccc(-n2c(SCC(=O)Nc3ncc(Cl)cc3Cl)nc3ccccc32)cc1 | 0 | 0 | 90.7 | - | 0 | 0 | 74.2 | 0
COc1ccc2c(c1)c(CC(=O)Nc1cccc(S(N)(=O)=O)c1)c(C)n2C(=O)c1ccc(Cl)cc1 | 0 | 0 | 0 | 0 | 0 | - | - | -
O=C(NC(Cc1c[nH]c2ccccc12)C(=O)Nc1ccc(F)c([N+](=O)[O-])c1)c1cccs1 (configuration not stated) | 0 | 0 | 96 | 0 | 0 | 0 | 87 | 0
COc1ccc(S(=O)(=O)Nc2cc3c(C(C)=O)c(C)oc3c3ccccc23)cc1 | 41.2 | - | 66.5 | 0 | 0 | 31.9 | 70.0 | 80.1
c1ccc(-c2csc(Nc3nc(N4CCOCC4)nc(N4CCOCC4)n3)n2)cc1 | 0 | 0 | 0 | 0 | 0 | - | - | -
COc1ccc(NC(=O)c2cc(CC(C)C)nc3ccccc23)cc1 | 0 | 0 | 91 | 0 | 0 | 0 | 90 | 52
N#CC1=C(N)Oc2cc3ccccc3cc2C1c1cccnc1 (configuration not stated) | 0 | 0 | 0 | 0 | 0 | - | - | -
Cc1cc(C(=O)CCl)c(C)n1-c1cccc([N+](=O)[O-])c1 | 40 | 0 | 69 | 0 | 0 | 0 | 0 | 60
Cc1ccc(NC(=O)O/N=C/c2c(C)nn(C(C)(C)C)c2C)cc1Cl | 62.9 | 0 | 79.5 | 0 | 0 | 78.2 | 91.8 | 54.0
SMILES | 697 NFkB inh | Beta apoptosis | Mdm2-MdmX inh | Gli-Sufu block | Jurkat NFkB inh | 697 NFkB conf | Mdm2 MdmX conf | FLuc counter
CCOc1ccc(NC(=O)/C=C/c2ccccc2)c([N+](=O)[O-])c1 | 0 | 0 | 0 | 0 | 0 | - | - | -
Cc1ccc(NC(=O)c2ccsc2)cc1NS(C)(=O)=O | 0 | 0 | 0 | 0 | 0 | - | - | -
Cc1nc2cc(-c3cccc(F)c3)nn2c(C)c1CCC(=O)NC(C)CCc1ccco1 (configuration not stated) | 42 | - | 0 | 0 | 0 | 37 | - | -
COc1ccc(/C=C2\N=C(SC)N(c3ccccc3OC)C2=O)cc1 | 0 | 0 | 98 | 0 | 0 | 0 | 94 | 47
COc1cc2c(cc1NC(=O)c1ccc(C(C)(C)C)cc1)CCCC2 | 0 | 0 | 69 | 0 | 0 | 0 | 74 | 62
Cc1nc2cc(-c3ccccc3)nn2c(C)c1CCC(=O)NCc1ccco1 | 46 | 0 | 0 | 0 | 0 | 37 | - | -
CCOc1ccc(N(Cc2ccc(OC)cc2)C(=O)c2ccco2)cc1 | 0 | 0 | 0 | 0 | 0 | - | - | -
O=C(NCCCN1CCOCC1)c1cc(-c2ccc(F)cc2)no1 | 0 | 0 | 0 | 0 | 0 | - | - | -
O=C(Nc1ccc(N2CCOCC2)cc1)c1ccc(Cl)c(S(=O)(=O)N2CCCC2)c1 | 0 | 0 | 0 | 0 | 0 | - | - | -
Cc1ccc(-c2cc3onc(-c4ccccc4)c3c(=O)n2C)cc1 | 0 | 0 | 73 | 0 | 0 | 0 | 74 | 103
NS(=O)(=O)c1ccc(N=Nc2ccc(O)c3ncccc23)cc1 | 0 | 120.7 | 61.9 | 0 | 0 | 0 | 52.1 | 47.6
Cc1ccc(C)c(CN2C(=O)c3ccccc3S(=O)c3ccc(C(=O)N4CCN(c5ccccn5)CC4)cc32)c1 (configuration not stated) | 0 | 0 | 99 | 0 | 0 | 0 | 89 | 54
CC(=O)c1c(C)[nH]c(C(=O)OCC(=O)Nc2cc(Cl)ccc2[N+](=O)[O-])c1C | 0 | 0 | 0 | 0 | 0 | - | - | -
CCC(=O)NC(c1ccco1)c1cc(Cl)c2cccnc2c1O (configuration not stated) | 0 | 0 | 0 | 0 | 0 | - | - | -
CC(C)(C)c1nc(SCC(=O)Nc2nc3c(s2)CCCC3)c2ccccc2n1 | 0 | 0 | 97.8 | 0 | 0 | 0 | 92.8 | 54.3
CCOc1cc(/C=C2\CCC/C(=C\c3cc(Cl)c(O)c(OCC)c3)C2=O)cc(Cl)c1O | 0 | 74.5 | 100.3 | 0 | 0 | 0 | 93.5 | 0
CSc1ncccc1C(=O)Nc1cc(C)ccn1 | 0 | 0 | 0 | 0 | 0 | - | - | -
COc1ccc(-c2noc(-c3ccc4c(c3)OCO4)n2)cc1 | 0 | 0 | 0 | 0 | 0 | - | - | -
Cc1ccc(/C=C2\SC(=S)N(CCCC(=O)Nc3cccnc3)C2=O)cc1 | 90 | - | 92 | - | 0 | 99 | 72 | 0
COc1ccccc1-c1nc(C#N)c(N2CCN(c3ccccc3)CC2)o1 | 37 | 0 | 0 | 0 | 0 | 0 | - | -
CC(C)NC(=O)c1ccc2c(=O)n(CC3CCCO3)c(=S)[nH]c2c1 (configuration not stated) | 36 | 0 | 0 | 0 | 0 | 0 | - | -
O=C(COc1ccccc1)Nc1ccccc1N1CCCCC1 | 0 | 0 | 0 | 0 | 0 | - | - | -
CCn1c(SCC(=O)Nc2cc(S(=O)(=O)N3CCOCC3)ccc2OC)nnc1-c1ccncc1 | 0 | 0 | 0 | 0 | 0 | - | - | -

Compound activity deposited in PubChem by several laboratories.
